# Source: PMC4336329 (PLoS ONE, 2015)
# About 14,000 (4.5%) of roughly 310,000 compounds showed an effect of 50% or more. The effect is printed as a negative number. Only a selection was taken, and strong results are over-represented in it overall.
# Target: human ether-à-go-go-related gene (hERG) potassium channel (human, UniProt Q12809)
# Assay: primary screen, population patch clamp on CHO cells stably expressing hERG; higher = less effect of the substance
# 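Also: peak tail current of the secondary pulse compared with the same well before compound.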
# Chain of human ether-à-go-go-related gene (hERG) potassium channel (Q12809 whole entry, looked up): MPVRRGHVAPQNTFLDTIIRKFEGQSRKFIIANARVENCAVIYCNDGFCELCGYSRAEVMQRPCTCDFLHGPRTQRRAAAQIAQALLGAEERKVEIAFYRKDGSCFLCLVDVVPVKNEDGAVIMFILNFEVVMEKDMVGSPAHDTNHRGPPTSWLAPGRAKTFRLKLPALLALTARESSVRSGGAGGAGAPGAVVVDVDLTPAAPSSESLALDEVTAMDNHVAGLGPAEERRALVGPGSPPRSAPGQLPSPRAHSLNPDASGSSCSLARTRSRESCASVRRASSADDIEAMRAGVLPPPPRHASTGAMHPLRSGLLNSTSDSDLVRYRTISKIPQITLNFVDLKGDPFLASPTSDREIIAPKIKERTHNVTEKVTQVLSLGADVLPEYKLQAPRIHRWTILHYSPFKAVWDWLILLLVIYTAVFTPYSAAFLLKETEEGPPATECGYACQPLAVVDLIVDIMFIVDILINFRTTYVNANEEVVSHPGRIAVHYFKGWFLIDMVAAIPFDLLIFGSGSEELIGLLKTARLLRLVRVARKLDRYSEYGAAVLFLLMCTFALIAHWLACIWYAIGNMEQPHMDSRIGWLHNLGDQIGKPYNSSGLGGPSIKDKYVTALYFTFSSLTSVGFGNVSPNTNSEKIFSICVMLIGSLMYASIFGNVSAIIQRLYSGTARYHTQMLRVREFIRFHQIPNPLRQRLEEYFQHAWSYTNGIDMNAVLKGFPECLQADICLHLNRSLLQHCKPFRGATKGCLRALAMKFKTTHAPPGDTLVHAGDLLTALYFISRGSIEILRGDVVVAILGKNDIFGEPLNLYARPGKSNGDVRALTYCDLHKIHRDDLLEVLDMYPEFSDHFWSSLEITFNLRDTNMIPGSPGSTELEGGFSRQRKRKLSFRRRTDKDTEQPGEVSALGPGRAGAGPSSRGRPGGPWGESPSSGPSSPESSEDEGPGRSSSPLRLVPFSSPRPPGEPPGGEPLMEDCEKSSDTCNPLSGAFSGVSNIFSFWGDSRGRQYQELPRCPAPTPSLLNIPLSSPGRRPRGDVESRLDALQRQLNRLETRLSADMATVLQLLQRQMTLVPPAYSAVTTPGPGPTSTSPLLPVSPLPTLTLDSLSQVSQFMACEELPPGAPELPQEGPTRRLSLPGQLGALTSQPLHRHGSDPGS
row,SMILES,"hERG current change (%, negative = inhibition) at 10uM"
1,O=C(CNS(=O)(=O)c1ccc(Br)cc1)OCc1cc(=O)n2cc(Br)ccc2n1,-26%
2,CCC(=O)OC1(Cc2ccc(CC)cc2)CC(C)N(C)CC1C.Cl (stereo not drawn),-59.4%
3,CCCN(CCC)CC(C)(C)NS(=O)(=O)c1ccc(Cl)cc1,-17.1%
4,O=C(CN1CCOCC1)Nc1ccc(Cl)cc1,-1.12%
5,O=C(Cn1cnc([N+](=O)[O-])c1)NCc1ccc(F)cc1,7.86%
6,Cc1ccc(NC(=O)Nc2ccccc2)c(Br)c1,-1.55%
7,COCCn1c(=N)c(S(=O)(=O)c2ccc(F)cc2)cc2c(=O)n3cccc(C)c3nc21,-22.5%
8,N#CC[C@H](Cc1ccccc1)N1CCN(Cc2ccccc2)CCC1=O,-24%
9,COc1cccc2cc(-c3csc(NC(=O)CCC(=O)NCCCN4CCC(C)CC4)n3)c(=O)oc12,-51.9%
10,CN(CCN1CCOCC1)C(=O)CC1C(=O)NCCN1Cc1ccccc1F (stereo not drawn),12%
11,COc1ccccc1-c1nn(Cc2ccccc2)cc1C(=O)NCC(c1ccco1)N1CCCC1 (stereo not drawn),-64%
12,COc1ccccc1NC(=O)c1nnn(Cc2ccccc2)c1NC(=O)C(F)(F)F,-53%
13,COc1cc(OC)c(OC)cc1CN1CCN(S(=O)(=O)c2ccc(F)cc2)CC1.O=C(O)C(=O)O,-7.69%
14,O=C(N/N=C/c1coc2ccccc2c1=O)c1ccccc1Br,-0.324%
15,Cc1ccc(S(=O)(=O)N2C(=O)/C(=C3\SC(=S)NC3=O)c3ccccc32)cc1,10%
16,Cl.OC(c1ccccc1)(c1ccccc1)C1CN2CCC1CC2 (stereo not drawn),-45.2%
17,O=C(NCCCN1CCCCCC1)c1ccc2c(Cl)c3c(nc2c1)CCCC3,-53%
18,COC(=O)c1ccc(C(=O)OC)c(NC(=O)CS(=O)(=O)Cc2ccccc2)c1,-53.2%
19,O=S(=O)(Cc1ccccc1)Nc1ccc(S(=O)(=O)N2CCCC2)cc1,5.25%
20,COC(=O)c1ccc(OCC(O)CN2CCN(C(=O)c3ccco3)CC2)cc1.O=C(O)C(=O)O (stereo not drawn),-25.3%
21,CC(C)CN(C(=O)c1ccc(S(=O)(=O)N2CCCC2)cc1)C1CCS(=O)(=O)C1 (stereo not drawn),-3.52%

row,SMILES,"hERG current change (%, negative = inhibition) at 10uM"
1,CCOc1ccc(NS(=O)(=O)c2ccc(C(=O)NCC3(N4CCCCC4)CCCCC3)cc2)cc1,-11%
2,Cc1ccc(-c2csc(NC(=O)c3ccccc3Cl)c2C(=O)O)cc1,20.8%
3,COc1ccccc1CNC(=O)c1ccc(-c2ccccc2Cl)o1,4.13%
4,COc1ccc(Cl)cc1NC(=O)CN1CCN(C(=O)N2CCOCC2)CC1,-38.8%
5,CC(N)Cc1cn(Cc2ccccc2)c2ccccc12.Cl (stereo not drawn),-7.76%
6,N=C1/C(=C\c2coc3ccccc3c2=O)C(=O)N=C2SC=CN12,15.3%
7,Cc1ccc(C(=O)c2cc([N+](=O)[O-])ccc2N2CCCCC2)cc1,-5.08%
8,O=C(c1cccn2c(=O)c3cc(Cl)ccc3nc12)N1CCN(Cc2ccc3c(c2)OCO3)CC1,-75.2%
9,Cc1cc(C)n(-c2nc3c(c(=O)[nH]c(=O)n3C)n2C)n1,10.1%
10,CCOC(=O)c1c(-c2ccc(OC)cc2)oc2ccc(O)cc12,13.1%
11,COc1ccc(C(=O)N[C@H]2CCCCNC2=O)cc1OC1CCN(C(C)C)CC1,15.3%
12,COc1ccc2cc(Br)ccc2c1CC(=O)NC(C)(C)C,17.3%
13,COc1cc2cc(CN(CCN3CCCC3)C(=O)Nc3ccccc3Cl)c(=O)[nH]c2cc1OC,-6.16%
14,COc1cc(/C=C2\S/C(=N/S(=O)(=O)c3ccccc3)NC2=O)c([N+](=O)[O-])cc1OC,4.25%
15,CC1CCCN(C(=O)COc2ccc(-c3ccccc3)cc2)C1 (stereo not drawn),-35.5%
16,Cc1ccc(-n2cc(CNCCN3CCOC3=O)c(-c3ccc(F)cc3)n2)cc1,-63.2%
17,Cc1ccc(C(=O)O/N=C(\N)Cc2cccs2)c(Cl)c1,0.558%
18,COc1cccc(N2CCN(CC(=O)Nc3ccc(S(=O)(=O)N4CCCCCC4)cc3)CC2)c1,-21.9%
19,CCn1c(COc2ccc(=O)n(-c3ccccc3)n2)n[nH]c1=S,23.3%
20,Cc1ccc(C)c(NS(=O)(=O)c2ccc(OCC(=O)N3CCOCC3)cc2)c1,-7.34%
21,COc1cccc(CN2CCN(C3CCN(c4cccc(C)c4C)CC3)CC2CCO)c1 (stereo not drawn),-66.2%

row,SMILES,"hERG current change (%, negative = inhibition) at 10uM"
1,Cc1nc(N2CCN(S(=O)(=O)c3ccc(F)cc3)CC2)c2c(C)c(C)sc2n1,-6.58%
2,CN(C)CCC#CC(O)(c1ccccc1)c1ccccc1,-32.1%
3,NC(=O)CCn1cnc2ccccc21,6.28%
4,CCn1c(=O)cc(SCC(=O)Nc2ccc(OC)c(OC)c2)c2ccccc21,-4.7%
5,Cc1nc(N2CCCCCC2)c2ccccc2n1.Cl,-51.5%
6,COc1ccccc1OCC(O)Cn1nc(C)cc1C (stereo not drawn),9.76%
7,CC(C)N(C(=O)Cn1cnc2cc([N+](=O)[O-])ccc2c1=O)C(C)C,7.76%
8,COc1cc(C2(c3ccc(O)c(OC)c3)C(=O)N(C)c3ccc(Br)cc32)ccc1O,-52.6%
9,O=C(CSc1nc2c(c(C(F)(F)F)n1)CCc1ccccc1-2)NCc1ccco1,2.99%
10,CCOc1ccc(S(=O)(=O)N2CCCCC2)cc1NC(=O)CSCc1c(C)noc1C,-39.5%
11,Cc1c(C(=O)NCCN2C(=O)S/C(=C\c3cccnc3)C2=O)cccc1[N+](=O)[O-],-45.1%
12,CCCCC(=O)NC(=S)Nc1cc(C(=O)O)ccc1Cl,11.2%
13,CCN(CC)CC(O)COC(c1ccccc1)c1ccccc1 (stereo not drawn),-57.8%
14,Cc1cc(C)cc(-n2nnc(C(=O)NCc3ccco3)c2N)c1,-29.8%
15,O=C(CN1CCCC1)Nc1ccc(Cl)cc1C(F)(F)F,0.32%
16,Cc1ccc(C(=O)n2c3ccccc3c3ccccc32)cc1,15.9%
17,CN(C)c1ccc(CN2CCCCC2)cc1,14.9%
18,CC1(C)CC(=O)C2=C(C1)OC(N)=C(C#N)C2c1ccccc1 (stereo not drawn),-14.4%
19,Cc1ccc(C)c(-n2cc(CNCCc3cnccn3)c(-c3ccccc3)n2)c1,-67.1%
20,Fc1ccccc1CNCCc1ccc2c(c1)OCO2,-7.43%
21,Cc1occc1-c1nc(-c2ccncc2)no1,-10.4%

row,SMILES,"hERG current change (%, negative = inhibition) at 10uM"
1,CC1=CCC2C(=O)N(c3ccc(OC(=O)c4ccco4)cc3)C(=O)C2C1 (stereo not drawn),12%
2,COc1ccccc1-c1ccc(C(=O)O)o1,7.06%
3,CCOC(=O)c1cnc(Nc2nc3ccccc3o2)nc1CSc1nnc(C)s1,-5.06%
4,COCCNC(=O)CN1CCC(n2c(C)nc3cc(C(F)(F)F)ccc32)CC1,-25.6%
5,O=C1CC(N2CCN(c3ccc(F)cc3)CC2)C(=O)N1c1ccc(F)cc1 (stereo not drawn),1.07%
6,CCN(CC(=O)Nc1ccc2c(c1)OCCO2)S(=O)(=O)c1cccs1,-4.54%
7,COc1ccc(N(C)S(=O)(=O)c2cccc(C(=O)Nc3nc(C)c(C(C)=O)s3)c2)cc1,7.14%
8,CCOc1cc(/C=C2\C(=O)N(c3nc(-c4ccc(Br)cc4)cs3)N=C2c2ccccc2)ccc1O,4.44%
9,NC(=O)CC(NC(=O)c1cccc(Br)c1)c1ccc(NC2CCN(Cc3ccccc3)CC2)c([N+](=O)[O-])c1 (stereo not drawn),6.8%
10,CCC(C(=O)NCc1ccc(C)cc1)c1ccccc1 (stereo not drawn),-1.35%
11,CCCNC(=O)CS(=O)Cc1nc(-c2ccccc2C)oc1C (stereo not drawn),6.71%
12,CCCC(C)NC(=O)C1CC(=O)N(CCc2ccc(F)cc2)C1 (stereo not drawn),9.07%
13,O=C(Cc1ncc(C(F)(F)F)cc1Cl)NCc1cccnc1,17.1%
14,CC(C)Nc1ccc(Nc2ccccc2)cc1,-0.32%
15,OCCCC1CCCCN1Cc1nc(Cc2ccccc2Cl)no1 (stereo not drawn),-78.9%
16,O=C(Cn1c(=O)n(Cc2ccc3c(c2)OCO3)c(=O)c2ccccc21)N1CCCc2ccccc21,4.46%
17,CCC(=O)N(CCCN(C)C)c1nc(-c2cc(OC)ccc2OC)cs1.Cl,-37.3%
18,Cc1cccc(-c2ccc3ncnc(NCc4cccs4)c3c2)c1,-8.55%
19,CC(=O)N1CCC(N(CCN2CCOCC2)C(=S)Nc2c(C)cccc2C)CC1,8.51%
20,COc1ccc(/C=C(\NC(=O)c2ccc([N+](=O)[O-])cc2)C(=O)N2CCOCC2)cc1,-75%
21,COc1cc(CN2CCC(n3nccc3NC(=O)C3CC3)CC2)cc(OC)c1,-66.3%
